Here are results for 10 compounds from PubChem BioAssay (NCI).

About 83,000 compounds went through this panel and 20% of them were active in at least one assay; those are over-represented in the sample as a whole.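 Each cell line was grown in a 96-well plate and treated with one concentration of compound for 48 hours. Values below 10 were considered active.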 The source made the active and inactive calls.

This experiment relates to HL-60(TB) leukemia. Kind of experiment: NCI-60 one-dose screen, 48 h (100 = growth as untreated, 0 = no growth, -100 = all killed). Particulars: 10 µM unless noted.
With `O=C(COc1ccc(Cl)cc1Cl)Oc1coc(CSc2nc3ccccc3s2)cc1=O`, the growth is 100% (inactive).

With `CC1(C)[C@@H](O[C@@H]2OC[C@@H](O[C@@H]3O[C@H](CO)[C@@H](O)[C@H](O)[C@H]3O[C@@H]3OC[C@@H](O)[C@H](O)[C@H]3O)[C@H](O)[C@H]2O[C@@H]2O[C@H](CO)[C@@H](O)[C@H](O)[C@H]2O)CC[C@]2(C)[C@H]3CC[C@]45OC[C@@]6(CC[C@](C)(C=O)C[C@H]64)[C@H](O)C[C@@]5(C)[C@]3(C)CC[C@@H]12`, the growth is -58.6% (active).

In the case of `Cc1nnc(N/N=C/c2ccc([N+](=O)[O-])o2)[nH]c1=O`, the growth is -34.8% (active).

With `COc1ccc(C2=NN(C(=O)c3cc(-c4ccc(C)cc4)nc4ccccc34)C(c3cc(-c4ccccc4)nn3-c3ccccc3)C2)cc1` (stereo not given), the growth is 90.6% (inactive).

On to `Clc1ccc(N2CCN(CCCN3CCN(c4cccc(Cl)c4)CC3)CC2)cc1`, for which the growth was 17% (inactive).

Consider `COc1ccc(Cl)cc1NC(=O)c1c(NC(=O)C(F)(F)C(F)(F)F)sc2c1CCCCC2`, for which the growth is 12.4% (inactive).

As for `N#CCCN(CCCN1CCOCC1)CN1C(=O)c2ccccc2C1=O`, the growth was 83.2% (inactive).

Regarding `CCOC(=O)c1cc(C(=O)c2cc(OC)c(OC)c(OC)c2)n2nc(C)ccc12`, the growth was -24.2% (active).

Turning to `CC(C)CCC[C@@H](C)[C@H]1CC[C@H]2[C@@H]3CC=C4c5sc(Nc6cc(C(F)(F)F)cc(C(F)(F)F)c6)nc5CC[C@]4(C)[C@H]3CC[C@]12C`, the growth is 101% (inactive).

For the compound `Cc1cc(O)c(C2=NN(c3ccc(S(N)(=O)=O)cc3)C(c3ccc(N(C)C)cc3)C2)c(C)c1Cl` (stereo not given), the growth was 24.1% (inactive).
